In PubChem BioAssay (Tox21):
Inconclusive results are not listed. Values without a mark were called inactive. The source made the active and inactive calls. Calls come from the whole dose curve.

These molecules were tested against Retinoic acid receptor RXR-alpha (Homo sapiens) (UniProt P19793) (assay: qHTS assay to identify small molecule agonists of the RXR signaling pathway (AID 1159527; note: nearly all actives have a fitted effect of over 35% in size)). Conditions: HEK293T RXRa-UAS-bla, beta-lactamase ratio, 16 h; series mostly up to 76.8 µM; activation: at the top concentration.
Sequence of Retinoic acid receptor RXR-alpha (Homo sapiens) (P19793 whole entry, looked up): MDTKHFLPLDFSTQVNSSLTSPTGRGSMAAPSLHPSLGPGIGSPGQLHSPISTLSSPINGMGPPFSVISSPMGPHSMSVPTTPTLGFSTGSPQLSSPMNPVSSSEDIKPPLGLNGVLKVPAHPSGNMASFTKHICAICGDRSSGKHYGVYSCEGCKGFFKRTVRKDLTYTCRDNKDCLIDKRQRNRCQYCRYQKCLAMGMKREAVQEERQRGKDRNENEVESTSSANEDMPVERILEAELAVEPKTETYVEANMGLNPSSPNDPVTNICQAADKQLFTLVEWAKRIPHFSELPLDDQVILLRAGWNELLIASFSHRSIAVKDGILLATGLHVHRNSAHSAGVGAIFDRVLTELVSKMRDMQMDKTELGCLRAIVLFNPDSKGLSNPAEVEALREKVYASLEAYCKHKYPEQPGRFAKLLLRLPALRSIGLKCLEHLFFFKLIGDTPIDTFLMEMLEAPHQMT
Source text: U.S. Tox21 Program National Center for Advancing Translational Sciences [NCATS] NIH Chemical Genomics Center [NCGC] U.S. Environmental Protection Agency [EPA] National Institutes of Environmental Health Sciences [NIEHS] National Toxicology Program [NTP] U.S. Food and Drug Administration [FDA] Tox21 Assay Overview: The Retinoid X receptor (RXR), a nuclear hormone receptor expressed in liver, spleen, placenta, epidermis, central nervous system. These receptors are able to form homo and heterodimers with other nuclear receptors and due to this heterodimerizing ability, RXR functions as master regulators producing diverse physiological effects. Three subtypes of RXR exist; alpha, beta and gamma. Retinoid X receptor alpha (RXR-alpha) has potential roles in metabolic signaling pathways, skin alopecia, dermal cysts, cardiac development, insulin sensitization etc. Therefore screening environmental chemicals on RXR-alpha signaling can be used for the studies focused on such therapeutic applications. For quantification of RXR-alpha ligands signaling, GeneBLAzer RXR alpha-UAS-bla HEK 293T (Life Technologies, Carlsbad, CA) cells containing a beta-lactamase reporter-gene under control of Retinoid X receptor-alpha response element were used to screen Tox21 10K library.
Tox21 Assay Protocol Summary: RXR-alpha HEK 293T cells were dispensed at 2,000 cells/6 uL of assay medium containing 2% charcoal-stripped FBS using a Multidrop Combi (ThermoFisher Scientific, Waltham, MA) dispenser. The assay was performed in black wall/clear-bottom 1536-well plates (Greiner Bio-One North America Inc. Monroe, NC). 9-cis retinoic acid was used as a positive control in the agonist mode screen. After the assay plates were incubated at 37 C and 5% CO2 for 5 hr, 23 nL of compounds dissolved in DMSO, positive controls or DMSO only were transferred to the assay plate by a Pintool station (Kalypsys, San Diego, CA). The assay plates were incubated at 37 C and 5% CO2 for 16 hr. One uL of LiveBLAzer B/G FRET substrate (Life Technologies) was added using a Flying Reagent Dispenser (Aurora Discovery, San Diego, CA) and the plates were incubated at room temperature for 2 hr. Fluorescence intensity (405 nm excitation, 460/530 nm emission) was measured using an Envision plate reader (PerkinElmer, Shelton, CT).
% is set by controls: 0 for no effect and ±100 for the full control effect; potency is the fitted concentration of half-maximal effect.

| Structure (SMILES) | activation | Potency |
| --- | --- | --- |
| CC(C)(O)C(Cl)(Cl)Cl | 2.77% [at 35.3 µM] |  |
| OP(O)c1ccccc1 | 0.265% |  |
| CCCCS(=O)(=O)Cl | -14.3% |  |
| CCN(CCO)CCO | 0.213% |  |
| ClC1=C(Cl)C2(Cl)C(CBr)CC1(Cl)C2(Cl)Cl (stereo not given) | 0.767% [at 35.3 µM] |  |
| CON(C)C(=O)Nc1ccc(Br)c(Cl)c1 | -11.9% |  |
| COc1cc(CCN)cc(OC)c1OC | 2.9% |  |
| CCCN1CCC[C@@H]2Cc3nc(N)ncc3C[C@H]21 | 16% [at 35.3 µM] |  |
| CC(C)[N+](C)(CCC(C(N)=O)(c1ccccc1)c1ccccc1)C(C)C | -0.36% [at 35.3 µM] |  |
| COP(=O)(O)OC | 4.84% |  |
| O=C(Cl)C(Cl)Cl | 2.43% |  |
| CNC(=O)Oc1ccccc1C(C)C |  | 49 µM (active) |
| C1CN2CCC1CC2 | 3.94% [at 35.3 µM] |  |
| CCC(C)(C#N)N=NC(C)(C#N)CC (stereo not given) | -0.846% |  |
| OCC(Cl)CCl (stereo not given) | 10.5% |  |
| CN1C(=O)COc2c(C(=O)NC3CN4CCC3CC4)cc(Cl)cc21 (stereo not given) | 10% [at 35.3 µM] |  |
| CCOC(=O)COc1ccc(Cl)cc1Cl | 4.6% |  |
| CN=CNc1ccc(C)cc1C | 9.62% |  |
| N#CN=C1SCCN1Cc1ccc(Cl)nc1 |  | 38.9 µM (active) |
| NC1(c2ccccc2)CCCCC1 | -9.69% |  |

| Structure (SMILES) | activation | Potency |
| --- | --- | --- |
| C=CC=O | 0.772% |  |
| C[C@H](CN1CCOCC1)C(C(=O)N1CCCC1)(c1ccccc1)c1ccccc1 | -25.6% |  |
| CN(C)CCN(C)C | 11.8% |  |
| C#CC(C)(C)O | -3.55% |  |
| Clc1ccc(C(Cl)(Cl)Cl)cn1 | 5.02% |  |
| Cc1ccc(Cl)c(O)c1 | -0.999% [at 35.3 µM] |  |
| CNC(=O)NC(O)C(Cl)(Cl)Cl (stereo not given) | 7.1% [at 35.3 µM] |  |
| O=C1CC(=O)NC(=O)N1 | 11.2% |  |
| c1ccc2c(c1)CCNC2 | 0.375% |  |
| C/C=C/CC#N | -0.458% |  |
| O=C(O)CBr | 6.65% |  |
| CCSC(=O)Cl | 7.57% |  |
| CCC1(c2cccc(O)c2)CCCCN(C)C1 (stereo not given) | 11.9% [at 35.3 µM] |  |
| CC#Cc1cc(C)nc(Nc2ccccc2)n1 | 6.44% |  |
| CCOC(=O)C(Cl)Cc1cc(-n2nc(C)n(C(F)F)c2=O)c(F)cc1Cl (stereo not given) | -11% |  |
| CCCCOC(C)=O | -3.28% |  |
| O=C(CCl)NCO | -8% |  |
| N[C@@H]1C[C@H]1c1ccccc1 | -1.23% [at 35.3 µM] |  |
| CN1COCN(Cc2cnc(Cl)s2)/C1=N\[N+](=O)[O-] | 8.66% |  |
| CCCCCCCCSC(=O)Oc1cc(Cl)nnc1-c1ccccc1 | 15.7% |  |
